# ± gives the standard deviation.
# Key:
# [1] = system: MILI (PIWIL2) piRISC loaded with L1MC piRNA (26 nt); assay: pre-steady-state target cleavage rate (min^-1); guide: L1MC piRNA 5'p-UAACUAAAUACUAUGCAAGCUGUAGG; higher = faster piRNA-guided slicing of the target; conditions: auxiliary factor: 500 nM mouse GTSF1;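 further: 1 nM active piRISC with 0.1 nM target library at 33 °C single turnover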
# In short: (§1)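 Reactions were run for 0–8 or 0–960 min at 33 °C in HEPES–potassium acetate buffer, combining 1 nM active affinity-purified piRISC with one synthetic guide, […] transcribed, DNA-blocked target RNA library and, in some cases, 500 nM GTSF1 partner protein. Sequencing of uncleaved targets followed, with normalisation to depth and to weakly complementary targets. Three trials were pooled, k3 was capped at 0.0001 min^-1, and the pre-steady-state cleavage rate was taken from a burst-and-steady-state fit.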
# [2] = system: EfPiwi piRISC loaded with L1MC piRNA (26 nt); assay: pre-steady-state target cleavage rate (min^-1); auxiliary factor: 500 nM Ephydatia muelleri Gtsf1; guide: L1MC piRNA 5'p-UAACUAAAUACUAUGCAAGCUGUAGG; MIWI and MILI are mouse PIWI proteins and EfPiwi is from a freshwater sponge; tags in brackets are library labels; higher = faster piRNA-guided slicing of the target
# In short: as §1
Sequence,pre-steady-state target cleavage rate [1],pre-steady-state target cleavage rate [2]
UCCUGCUAAAGCUUGCAUAGUAUUUAGUUA,0.177 ± 0.035,0.00411 ± 0.0014
UCCUGGUACAGCUUGCAAAGUAUUUUGUUA,0.0563 ± 0.014,0.00296 ± 0.0029
UCCUCCUACAGCUUGCAUAGUAUUUAGGUA,0.152 ± 0.045,0.00476 ± 0.0017
UCCUCCUACAGCUUGCAUAGUAUUAUGAAA,0.115 ± 0.029,0.00358 ± 0.0025
UCCUGGUACUGCUUGCAUAGUAUUUAGAAA,0.0143 ± 0.0067,0.00409 ± 0.0019
UCCUGCUACAGCUUGCAUAGUUUUUUGUUA,0.112 ± 0.028,0.00384 ± 0.0021
UCCUGCAACAGCUUGCAUAGUAUUUACAAA,0.232 ± 0.053,0.00305 ± 0.0022
UCCUCCUACAGCUUGCAUAGUAUUUACUAA,0.114 ± 0.027,0.00569 ± 0.003
UCCUGGAACAGCUUGCAUAGUAUUUUCUUA,0.0439 ± 0.014,0.00388 ± 0.0027
UCCUCCUACAGCUUGCAUAGUAUUUUGAAA,0.148 ± 0.03,0.00602 ± 0.0032

# Reference: the supplement of paper PMC10338343
